Test results from PubChem BioAssay.
“And” between values parts separate entries of the source, which are not always exact repeats. Identical values can stand only once. Inconclusive results are not listed. Where a structure was tested more than once in an assay, its records may differ in their call. The source made the active and inactive calls.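 The calls were made as follows, unless noted: active = normalized viability below 100% at a tested concentration; inactive = the rest.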

Columns and labels:
[1] = viability loss in pontine glioma line – cell-based, SU-DIPG-XVII, MIPE5.0, CellTiter-Glo, qHTS, dose response (AID 1347060; cut-off not given, nearly all actives have AC50 up to about 26 µM;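 as to AC50: cells exposed to compound for 48 hours before viability readout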); details: CellTiter-Glo ATP luminescence
[2] = viability loss in pontine glioma line – cell-based, SU-DIPG-XIII, MIPE4.0, CellTiter-Glo, qHTS, dose response (AID 1347061; cut-off not given, nearly all actives have AC50 up to about 37 µM;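 also: cells exposed to compound for 48 hours before readout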); details: CellTiter-Glo ATP luminescence
[3] = viability loss in pontine glioma line – cell-based, JHH-DIPG-1, MIPE4.0, CellTiter-Glo, qHTS, dose response (AID 1347062; cut-off not given, nearly all actives have AC50 up to about 27 µM;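 as to AC50: cells exposed to compound for two days before readout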); details: JHH-DIPG-1 viability, CellTiter-Glo ATP luminescence
[4] = viability loss in pontine glioma line – cell-based, SU-DIPG-XIII, MIPE5.0, CellTiter-Glo, qHTS, dose response (AID 1347064; cut-off not given, nearly all actives have AC50 up to about 23 µM;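 as to AC50: cells exposed to compound for 48 hours before the viability read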); details: CellTiter-Glo ATP luminescence
[5] = viability loss in pontine glioma line – cell-based, SU-DIPG-XXV, MIPE5.0, CellTiter-Glo, qHTS, dose response (AID 1347065; cut-off not given, nearly all actives have AC50 up to about 26 µM;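 also: cells exposed to compound for 48 hours before ATP readout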); details: CellTiter-Glo ATP luminescence
[6] = growth inhibition of DIPG cells – cell-based, MIPE4.0 library, CellTiter-Glo luminescence, qHTS (AID 1347066; cut-off not given, nearly all actives have AC50 up to about 30 µM;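 also: cells exposed to compound for 48 hours before readout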); details: SU-DIPG-VI viability, CellTiter-Glo ATP luminescence
[7] = JHH-DIPG-1 glioma cell viability, MIPE5.0 library, CellTiter-Glo luminescence, qHTS (AID 1347067; cut-off not given, nearly all actives have AC50 up to about 26 µM;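 also: cells exposed to compound for 48 hours before readout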); details: JHH-DIPG-1 glioma viability, CellTiter-Glo ATP luminescence
[8] = growth inhibition of DIPG cells – cell-based, MIPE5.0 library, qHTS (AID 1347068; cut-off not given, nearly all actives have IC50 up to about 30 µM;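 as to IC50: cells exposed to compound for 48 hours before viability readout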); details: SU-DIPG-XXV viability
[9] = viability loss with induced miR-34 in A549 – imaging, A549 dox-inducible miR-34, nuclei and caspase counts, primary screen (AID 1347080;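 active = compounds whose cell count with miR-34 switched on is under 0.7 times the count with it off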); details: A549 miR-34 inducible, Hoechst nuclei count, 48 h
[10] = MELAS cybrid and Rieske KO viability enhancers – cell-based, MELAS cybrids, Rieske KO mouse fibroblasts, CellTiter-Glo, primary screen (AID 1508586;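 active = mean z-score across replicates of 1.96 or higher in either the MELAS or the Rieske mutant cell line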;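 also: z relative to plate mean and SD of compound and empty wells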); details: low glucose
[11] = growth inhibition, single agent or in combination, cell-based, chromothripsis tumors, cisplatin or BGB combos (AID 1671449; in the data active = inhibition above about 80%;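 also: cells exposed for 96 hours; 0% = vehicle DMSO and 100% = killing by high DMSO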); details: LFS_MB_P medulloblastoma cells
[12] = growth inhibition, single agent and combos, cell-based, chromothripsis tumors, cisplatin or BGB combos (AID 1671450; in the data active = inhibition above about 80%;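 also: cells exposed to compound for four days; 0% = vehicle DMSO and 100% = cell killing by high DMSO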); details: HDN33 neuroblastoma cells, stronger effect = higher value
[13] = growth inhibition, single agents and combos, ICB984, cell-based, cisplatin or BGB combos, synergistic combos for chromothripsis tumors (AID 1671451; call rule not given here;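 also: cells exposed for 96 hours before readout; 0% = vehicle DMSO and 100% = killing by high DMSO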); details: ICB984 medulloblastoma cells, drug combinations, stronger effect = higher value
[14] = growth inhibition, single agents and combos, HTB85, cell-based, BGB or cisplatin IC20 combos, synergistic combos for chromothripsis tumors (AID 1671453; in the data active = inhibition above about 80%;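 also: cells exposed for 96 hours before readout; 0% = vehicle DMSO and 100% = high DMSO killing control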); details: HTB85 osteosarcoma cells, drug combinations, stronger effect = higher value
[15] = growth inhibition, MDA-MB-436, cell-based, BGB or cisplatin combos, synergistic combos for chromothripsis tumors (AID 1671458; call rule not given here;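 also: cells exposed for 96 hours; 0% = vehicle DMSO and 100% = killing by high DMSO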); details: MDA-MB-436 breast carcinoma growth inhibition, drug combinations, stronger effect = higher value
[16] = BT084 cell growth, single and combined drugs, ICGC_MB145, cisplatin and BGB IC40 combos (AID 1671461; in the data active = inhibition above about 80%;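 also: cells exposed to drugs for 96 hours; 0% = vehicle DMSO and 100% = high DMSO full killing control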); details: BT084 medulloblastoma cells, drug combinations, stronger effect = higher value
[17] = RCMB18 cell growth, single agent and combined, cisplatin and BGB IC40 combos (AID 1671462; in the data active = inhibition above about 80%;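 also: cells exposed to compound for four days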); details: RCMB18 medulloblastoma cells, stronger effect = higher value
[18] = viability loss in pontine glioma line – cell-based, SU-DIPG-IV, MIPE4.0, CellTiter-Glo, qHTS, dose response (AID 1347063; cut-off not given, nearly all actives have AC50 up to about 30 µM;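 also: compound exposure lasted 48 hours before the viability readout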); details: CellTiter-Glo ATP luminescence
[19] = drug combination growth inhibition, ovarian cancer – cell-based, oncology-focused library, rucaparib conditional, profiling panel (AID 1508598); details: patient-derived ovarian cancer cells, CellTiter-Glo viability, 144 h, stronger effect = lower value
[20] = stronger effect = lower value, cell number ratio, induced over uninduced
[21] = measured here: relative caspase fold change +Dox/-Dox
[22] = measured here: total cells with miR-34 induction, stronger effect = lower value
[23] = measured here: total cells without miR-34 induction
[24] = MELAS cybrid survival, CellTiter-Glo 48 h, stronger effect = higher value
[25] = Rieske KO mouse fibroblast survival, CellTiter-Glo 72 h

## COc1ccc(-c2nc(N3CCOCC3)c3sc(CN(C)c4ncc(C(=O)NO)cn4)cc3n2)cn1
[1]
  AC50: 0.0235 µM (active)
[2]
  AC50: 0.0372 µM (active)
[3]
  AC50: 0.0132 µM (active)
[4]
  AC50: 0.0263 µM (active)
[5]
  AC50: 0.0148 µM (active)
[6]
  AC50: 0.00263 µM (active)
[7]
  AC50: 0.00662 µM (active)
[8]
  IC50: 0.295 µM (active)
[9]; [20]
  fold change: 1.02 (inactive)
[9]; [21]
  fold change: 0.447
[9]; [22]
  cell count: 1250
[9]; [23]
  cell count: 1230
[10]; [24]
  z-score: -0.053 (inactive)
[10]; [25]
  z-score: -3.69
[11]; at 0.5 µM, stronger effect = higher value
  inhibition: -17.1% (inactive) and 84.7% (active)
[11]; measured here: combination with BGB IC20, at 0.005 µM
  inhibition: -19% and -26.8%
[11]; measured here: combination with BGB IC40, at 0.005 µM
  inhibition: -13.4% and -10.7%
[11]; measured here: combination with BGB IC40, at 0.05 µM
  inhibition: -8.69% and -6.92%
[11]; measured here: combination with cisplatin, at 0.5 µM, stronger effect = higher value
  inhibition: -32.9% and 119%
[11]; measured here: combination with cisplatin, at 5 µM, stronger effect = higher value
  inhibition: 120% and 126%
[12]; BGB combo, at 5 µM
  inhibition: 99.9% and 99.7%
[12]; at 0.5 µM
  inhibition: 98.9% (active) and 93.4% (active)
[12]; cisplatin combo, at 5 µM
  inhibition: 99.9%
[12]; measured here: with BGB IC20 combination, at 0.5 µM
  inhibition: 97.8% and 90.5%
[12]; measured here: with cisplatin IC20 combination, at 0.5 µM
  inhibition: 99.5% and 96.1%
[12]; single agent, at 5 µM
  inhibition: 99.9%
[13]; BGB IC20 combo, at 0.005 µM
  inhibition: 85.9% and 87.2%
[13]; BGB IC40 combo, at 0.005 µM
  inhibition: 93.2% and 94%
[13]; BGB IC40 combo, at 0.05 µM
  inhibition: 101%
[13]; at 0.5 µM
  inhibition: -8.74% (inactive) and -32% (inactive)
[13]; cisplatin combo, at 0.05 µM
  inhibition: 101%
[13]; cisplatin combo, at 0.5 µM
  inhibition: 10.9% and -33%
[13]; cisplatin combo, at 5 µM
  inhibition: 21.2% and -18.3%
[13]; measured here: 5 uM single agent, at 5 µM
  inhibition: 1.99% and 3.43%
[14]; at 0.5 µM
  inhibition: 99.5% (active) and 95.4% (active)
[14]; measured here: with BGB IC20, at 0.5 µM
  inhibition: 99.5% and 93.3%
[14]; measured here: with BGB IC20, at 5 µM
  inhibition: 99.8% and 99.9%
[14]; measured here: with cisplatin IC20, at 0.5 µM
  inhibition: 99.9%
[14]; measured here: with cisplatin IC20, at 5 µM
  inhibition: 100% and 99.9%
[14]; single agent, at 5 µM
  inhibition: 99.9%
[15]; at 0.5 µM
  inhibition: 55.1% (inactive) and 39.3% (inactive)
[15]; measured here: BGB combination, at 0.5 µM
  inhibition: 45.2% and 33.3%
[15]; measured here: BGB combination, at 5 µM
  inhibition: 89.9% and 80.2%
[15]; measured here: cisplatin combination, at 0.5 µM
  inhibition: 50.8% and 33.9%
[15]; measured here: cisplatin combination, at 5 µM
  inhibition: 91.2% and 86.1%
[16]; at 0.5 µM
  inhibition: 84.3% (active) and 90.7% (active)
[16]; cisplatin combination, at 0.5 µM
  inhibition: 99.6% and 101%
[16]; cisplatin combination, at 5 µM
  inhibition: 102% and 106%
[16]; measured here: BGB IC40 combination 0.05 uM, at 0.05 µM
  inhibition: 55.4% and 3.88%
[16]; single agent, at 5 µM
  inhibition: 109% and 106%
[17]; at 0.5 µM
  inhibition: 90.3% (active) and 89.8% (active)
[17]; cisplatin combo, at 5 µM
  inhibition: 97.3% and 101%
[17]; measured here: BGB IC40 combination, at 0.05 µM
  inhibition: 42.1% and 41.3%
[17]; measured here: combination with cisplatin, at 0.5 µM
  inhibition: 91.8% and 91.3%
[17]; single agent, at 5 µM
  inhibition: 98.7% and 99.3%

## C/C=C1\NC(=O)[C@H]2CSSCC/C=C\[C@H](CC(=O)N[C@H](C(C)C)C(=O)N2)OC(=O)[C@H](C(C)C)NC1=O
[1]
  AC50: 0.0833 µM (active)
[2]
  AC50: 0.0148 µM (active)
[3]
  AC50: 0.0118 µM (active)
[18]
  AC50: 0.00935 µM (active)
[5]
  AC50: 0.059 µM (active)
[8]
  IC50: 3.72 µM (active)

## Nc1nc2c(c(=O)[nH]1)N(C=O)[C@H](CNc1ccc(C(=O)N[C@@H](CCC(=O)O)C(=O)O)cc1)CN2
[1]
  outcome: inactive
[2]
  outcome: inactive
[3]
  outcome: inactive
[4]
  outcome: inactive
[5]
  outcome: inactive
[6]
  outcome: inactive
[7]
  outcome: inactive
[8]
  outcome: inactive

## COc1cc2c(Oc3ccc4[nH]c(C)cc4c3F)ncnc2cc1OCCCN1CCCC1
[1]
  AC50: 1.86 µM (active)
[2]
  AC50: 6.62 µM (active)
[3]
  AC50: 20.9 µM (active)
[4]
  AC50: 2.35 µM (active)
[5]
  AC50: 2.09 µM (active)
[6]
  AC50: 23.5 µM (active)
[7]
  AC50: 11.8 µM (active)
[8]
  IC50: 16.6 µM (active)
[9]; [20]
  fold change: 0.973 (inactive)
[9]; [21]
  fold change: 1.09
[9]; [22]
  cell count: 3660
[9]; [23]
  cell count: 3760
[10]; [24]
  z-score: -0.469 (inactive)
[10]; [25]
  z-score: -0.313
[19]; at 0.000305 µM, OCI-C5x cells, with rucaparib 10 µM, 100% = cells with rucaparib alone
  viability: 123% (inactive)
[19]; at 0.000305 µM, OCI-C5x cells, without rucaparib
  viability: 103% (inactive)
[19]; at 0.000305 µM, OCI-P5x cells, with rucaparib 20 µM, 100% = cells with rucaparib alone
  viability: 96.3% (active)
[19]; at 0.000305 µM, OCI-P5x cells, without rucaparib
  viability: 88.7% (active)
[19]; at 0.00122 µM, OCI-C5x cells, with rucaparib 10 µM, 100% = cells with rucaparib alone
  viability: 114% (inactive)
[19]; at 0.00122 µM, OCI-C5x cells, without rucaparib
  viability: 112% (inactive)
[19]; at 0.00122 µM, OCI-P5x cells, with rucaparib 20 µM, 100% = cells with rucaparib alone
  viability: 105% (inactive)
[19]; at 0.00122 µM, OCI-P5x cells, without rucaparib
  viability: 94% (active)
[19]; at 0.00488 µM, OCI-C5x cells, with rucaparib 10 µM, 100% = cells with rucaparib alone
  viability: 107% (inactive)
[19]; at 0.00488 µM, OCI-C5x cells, without rucaparib
  viability: 99.8% (active)
[19]; at 0.00488 µM, OCI-P5x cells, with rucaparib 20 µM, 100% = cells with rucaparib alone
  viability: 97.5% (active)
[19]; at 0.00488 µM, OCI-P5x cells, without rucaparib
  viability: 91.6% (active)
[19]; at 0.0195 µM, OCI-C5x cells, with rucaparib 10 µM, 100% = cells with rucaparib alone
  viability: 123% (inactive)
[19]; at 0.0195 µM, OCI-C5x cells, without rucaparib
  viability: 96.3% (active)
[19]; at 0.0195 µM, OCI-P5x cells, with rucaparib 20 µM, 100% = cells with rucaparib alone
  viability: 97.8% (active)
[19]; at 0.0195 µM, OCI-P5x cells, without rucaparib
  viability: 93.1% (active)
[19]; at 0.0781 µM, OCI-C5x cells, with rucaparib 10 µM, 100% = cells with rucaparib alone
  viability: 126% (inactive)
[19]; at 0.0781 µM, OCI-C5x cells, without rucaparib
  viability: 101% (inactive)
[19]; at 0.0781 µM, OCI-P5x cells, with rucaparib 20 µM, 100% = cells with rucaparib alone
  viability: 81.8% (active)
[19]; at 0.0781 µM, OCI-P5x cells, without rucaparib
  viability: 92% (active)
[19]; at 0.313 µM, OCI-C5x cells, with rucaparib 10 µM, 100% = cells with rucaparib alone
  viability: 116% (inactive)
[19]; at 0.313 µM, OCI-C5x cells, without rucaparib
  viability: 98.1% (active)
[19]; at 0.313 µM, OCI-P5x cells, with rucaparib 20 µM, 100% = cells with rucaparib alone
  viability: 91.9% (active)
[19]; at 0.313 µM, OCI-P5x cells, without rucaparib
  viability: 94.6% (active)
[19]; at 1.25 µM, OCI-C5x cells, with rucaparib 10 µM, 100% = cells with rucaparib alone
  viability: 123% (inactive)
[19]; at 1.25 µM, OCI-C5x cells, without rucaparib
  viability: 107% (inactive)
[19]; at 1.25 µM, OCI-P5x cells, with rucaparib 20 µM, 100% = cells with rucaparib alone
  viability: 110% (inactive)
[19]; at 1.25 µM, OCI-P5x cells, without rucaparib
  viability: 86.9% (active)
[19]; at 5 µM, OCI-C5x cells, with rucaparib 10 µM, 100% = cells with rucaparib alone
  viability: 131% (inactive)
[19]; at 5 µM, OCI-C5x cells, without rucaparib
  viability: 115% (inactive)
[19]; at 5 µM, OCI-P5x cells, with rucaparib 20 µM, 100% = cells with rucaparib alone
  viability: 76.9% (active)
[19]; at 5 µM, OCI-P5x cells, without rucaparib
  viability: 82.8% (active)
